Several values for one entry are separate records, joined by “and”; a condition that tells them apart may be missing. Identical values can stand only once. Results filed as inconclusive are left out. Activity calls are given as the source filed them. Unless noted, calls come from the whole dose curve; as a rule, active = well fitted curve in the direction sought with a large enough effect; inconclusive = small, poorly fitted or top-dose-only effect, or another doubt; inactive = no such curve, though single readings can be large; an effect the other way counts as inactive or inconclusive. Numbered stars: 1 amine (or outer) side, 2 acyl side, 3 side chain; on linkers, the order of the positions; unused ones are H or OH. Bridge positions count the residues as written; N and C are the ends. Square brackets hold non-standard residues; d marks the D form. Peptide text beside a SMILES is read from it. I, II: the chains in the order shown. Actinocin(9to1) = Cc1c2oc3c(C)ccc(C(=O)[*:1])c3nc-2c(C(=O)[*:2])c(N)c1=O; NMeV = CN[C@H](C(=O)O)C(C)C; Sar = CNCC(=O)O
Columns and labels:
[1] = Cell Viability - LYMP2-006 (AID 978); note: nearly all actives have a fitted effect of over 60% in size; note: potency is the fitted concentration of half-maximal effect
Procedure, shortened: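 Potency values are Hill-fit AC50s for decreases in intracellular ATP (CellTiter-Glo luminescence). LYMP2-006 lymphoblastoid cells, 2500 per well, were exposed to compound in complete culture medium for 24 hr at 37 C.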

[2] = Cell Viability - LYMP2-007 (AID 979);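 note: cells exposed to compound for 24 h before reading; nearly all actives have a fitted effect of over 60% in size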; note: potency is the fitted concentration of half-maximal effect
Procedure, shortened: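 Acute toxicity is scored as a concentration-dependent fall in intracellular ATP in human lymphoblastoid cells treated 24 hr at 37 C, measured by luciferase luminescence; Hill-equation modelling yields AC50.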

[3] = Cell Viability - LYMP2-008 (AID 980); note: nearly all actives have a fitted effect of over 60% in size; note: potency is the fitted concentration of half-maximal effect
Procedure, shortened: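 Acute cytotoxicity is scored as concentration-dependent loss of cellular ATP in a human lymphoblastoid line after 24 hr treatment at 37 C. ATP is quantified by luciferase luminescence.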

[4] = Cell Viability - LYMP2-010 (AID 981); note: nearly all actives have a fitted effect of over 55% in size; note: potency is the fitted concentration of half-maximal effect
Procedure, shortened: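 Acute toxicity is scored as a concentration-dependent loss of cellular ATP in human lymphoblastoid cells after 24 hr compound exposure in complete medium. Tetraoctylammonium bromide is the positive control.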

[5] = Cell Viability - LYMP2-012 (AID 982);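 note: cellular ATP by luciferase luminescence where a drop means cytotoxicity; cells exposed to compound for one day before reading; nearly all actives have a fitted effect of over 55% in size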; note: potency is the fitted concentration of half-maximal effect
[6] = Cell Viability - LYMP2-016 (AID 984); note: nearly all actives have a fitted effect of over 55% in size; note: potency is the fitted concentration of half-maximal effect
Procedure, shortened: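 Cytotoxicity was scored by luminescent ATP content (CellTiter-Glo) after 24 h compound exposure at 37 C of a human lymphoblastoid line at 2500 cells/well. Concentration-response data were fitted to the Hill equation for AC50.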

[7] = Cell Viability - LYMP2-018 (AID 985);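 note: compound exposure lasted 24 hr at 37 °C; nearly all actives have a fitted effect of over 50% in size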; note: potency is the fitted concentration of half-maximal effect
Procedure, shortened: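 Acute cytotoxicity is scored as a concentration-dependent drop in intracellular ATP after 24 hr exposure of the lymphoblastoid line in complete culture medium, measured by luciferase luminescence. Potency is expressed as AC50 from Hill modelling.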

[8] = Cell Viability - LYMP2-022 (AID 987); note: nearly all actives have a fitted effect of over 55% in size; note: potency is the fitted concentration of half-maximal effect
Procedure, shortened: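 Acute toxicity in a human lymphoblastoid line is scored as decreased intracellular ATP after 24 hr compound treatment at 37 C. ATP is measured by CellTiter-Glo luminescence; curves are fitted with the Hill equation to give AC50.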

[9] = Cell Viability - LYMP1-002 - Assay at 24 hr (AID 993); note: potency is the fitted concentration of half-maximal effect
Procedure, shortened: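 qHTS, LYMP1-002 lymphoblastoid, 24 h cpd, 37 C, CellTiter-Glo ATP luminescence; AC50 via Hill eq.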

[10] = biological target: Alpha-galactosidase A (Homo sapiens) (UniProt P06280); assay: Counterscreen for Glucocerebrosidase Inhibitors: qHTS Assay for Human alpha-Galactosidase at pH 4.5 (AID 992); note: 0% is about no effect
Sequence of Alpha-galactosidase A (Homo sapiens) (P06280 whole entry, looked up): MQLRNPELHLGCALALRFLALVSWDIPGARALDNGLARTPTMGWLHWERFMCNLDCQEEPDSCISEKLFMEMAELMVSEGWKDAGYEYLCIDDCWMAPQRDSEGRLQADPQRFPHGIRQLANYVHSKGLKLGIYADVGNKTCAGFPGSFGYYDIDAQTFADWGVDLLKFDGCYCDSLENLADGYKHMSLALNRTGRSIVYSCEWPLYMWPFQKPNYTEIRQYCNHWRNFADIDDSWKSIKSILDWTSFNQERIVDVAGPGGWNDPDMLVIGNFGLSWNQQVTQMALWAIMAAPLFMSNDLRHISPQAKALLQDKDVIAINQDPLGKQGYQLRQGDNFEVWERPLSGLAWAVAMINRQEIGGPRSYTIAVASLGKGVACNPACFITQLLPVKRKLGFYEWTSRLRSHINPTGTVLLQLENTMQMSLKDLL
Procedure, shortened: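 Human enzyme (2 nM) with 80 uM 4-methylumbelliferyl alpha-D-galactopyranoside in 50 mM citric acid, 0.005% Tween-20, pH 4.5, 20 min at room temperature. Compounds 0.7 nM–77 uM; fluorescence Ex 365/Em 440 after pH 10 stop; AC50 from Hill fits.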

[11] = biological target: DNA repair nuclease/redox regulator APEX1 (Homo sapiens) (UniProt P27695); assay: qHTS Validation Assay for Inhibitors of the Human Apurinic/apyrimidinic Endonuclease 1 (APE1) (AID 1705;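 note: TAMRA fluorescence gain over two minutes as APE1 cuts a quenched THF abasic duplex; % is set by controls: 0 for no effect and ±100 for the full control effect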)
Sequence of DNA repair nuclease/redox regulator APEX1 (Homo sapiens) (P27695 whole entry, looked up): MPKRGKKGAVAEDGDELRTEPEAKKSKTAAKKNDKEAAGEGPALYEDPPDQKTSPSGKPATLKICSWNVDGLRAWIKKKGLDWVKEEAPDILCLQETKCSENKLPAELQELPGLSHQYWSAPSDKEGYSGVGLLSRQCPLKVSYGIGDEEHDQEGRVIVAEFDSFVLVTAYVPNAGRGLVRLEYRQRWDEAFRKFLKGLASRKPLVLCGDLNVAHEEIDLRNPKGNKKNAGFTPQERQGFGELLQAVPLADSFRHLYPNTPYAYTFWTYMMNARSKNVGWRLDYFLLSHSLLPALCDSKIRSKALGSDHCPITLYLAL
Procedure, shortened: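 Activity read as rising fluorescence (598 nm emission, 525 nm excitation) from incision of a TAMRA/BHQ-2 duplex carrying a THF abasic site (50 nM). Compound and enzyme sat 15 min at RT before substrate start; signal change between first and third 60-s reads.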

[12] = Counterscreen for APE1 Inhibitors: Fluorescent Dye Displacement Validation Assay (AID 1707);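 note: plate controls were ThO with dsDNA and no compound for no effect and ThO without dsDNA for full effect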
Procedure, shortened: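 Thiazole Orange (250 nM) bound to 50 nM TAMRA-labelled dsDNA with tetrahydrofuran abasic site; displacement by DNA-binding compounds lowers fluorescence. Buffer 50 mM Tris-HCl pH 7.5, 50 mM NaCl, 2 mM MgCl2, 0.01% Tween-20; endpoint read at 480/540 nm.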

[13] = Cell Viability - LYMP2-020 (AID 986); note: nearly all actives have a fitted effect of over 55% in size; note: potency is the fitted concentration of half-maximal effect
Procedure, shortened: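 Acute cytotoxicity in a human lymphoblastoid line is scored as a concentration-dependent fall in cellular ATP after 24 hr at 37 C in complete medium. The positive control is tetraoctylammonium bromide, and potency is given as Hill-fit AC50.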

[14] = Cell Viability - LYMP2-024 (AID 988); note: nearly all actives have a fitted effect of over 60% in size; note: potency is the fitted concentration of half-maximal effect
Procedure, shortened: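 Acute toxicity is measured as concentration-dependent loss of intracellular ATP in a human lymphoblastoid line treated 24 hours at 37 C. Luciferase luminescence quantifies ATP; AC50 values come from standard Hill-equation modelling.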

[15] = Cell Viability - LYMP2-025 (AID 976);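 note: plate controls were DMSO only for no effect and tetraoctylammonium bromide control for full effect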
Procedure, shortened: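 In qHTS format, LYMP2-025 lymphoblastoid cells in complete culture medium received compound for 24 hr; ATP-based CellTiter-Glo signal gave viability, with AC50 derived by Hill equation.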

[16] = Cell Viability - LYMP2-002 (AID 977);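 note: plate controls were DMSO only for no effect and 92 µM tetraoctylammonium bromide for full effect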
Procedure, shortened: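 Human lymphoblastoid LYMP2-002 cells, 2500 per well, exposed to compounds for 24 h at 37 C in complete medium; viability read as intracellular ATP by CellTiter-Glo luminescence, AC50 from Hill fits.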

[17] = Cell Viability - LYMP2-014 (AID 983);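 note: plate controls were DMSO only for no effect and 92 µM tetraoctylammonium bromide for full effect; nearly all actives have a fitted effect of over 50% in size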
Procedure, shortened: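 Decrease in intracellular ATP after 24 hr treatment at 37 C, measured by luciferase luminescence, indicated cytotoxicity. Concentration-response data were fitted with the standard Hill equation to give AC50.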

[18] = Cell Viability - LYMP2-026 (AID 989); note: % is set by controls: 0 for no effect and ±100 for the full control effect; nearly all actives have a fitted effect of over 50% in size
Procedure, shortened: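 Concentration-dependent loss of intracellular ATP in human lymphoblastoid cells after 24 hr at 37 C, quantified by luciferase luminescence. AC50 derived from standard Hill equation.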

[19] = qHTS Assay for Lipid Storage Modulators (AID 1519; calls by dose curve; for activity change, negative = inhibition: % is set by controls: 0 for no effect and ±100 for the full control effect); settings: Drosophila S3 cells, BODIPY lipid droplet/cell ratio, laser cytometry, cells loaded with oleic acid; for activity change, negative = inhibition: at 57.5 µM (top of the series)
Procedure, shortened: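 Cells seeded at 5,000 per well were treated with compounds over a concentration series and loaded with oleic acid (400 uM, as added). Lipid droplet fluorescence (488 nm excitation, 500-530 nm channel) was read by laser-scanning cytometry and normalized to 20 uM Triacsin C.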

[20] = measured here: cell count channel max response
[21] = measured here: lipid channel max response

CC(=O)O[C@]1(C(C)=O)CC[C@H]2[C@@H]3C[C@H](C)C4=CC(=O)CC[C@]4(C)[C@H]3CC[C@@]21C
active: Potency [1] 39.8 µM | Potency [2] 39.8 µM | Potency [3] 39.8 µM | Potency [4] 31.6 µM | Potency [5] 31.6 µM | Potency [6] 39.8 µM | Potency [7] 39.8 µM | Potency [8] 39.8 µM
inactive: Potency [9]

Oc1ccc(Cl)cc1Sc1cc(Cl)ccc1O
inactive: Potency [9]

O=C1CCC(c2ccc(-n3ccnc3)cc2)=NN1
inactive: outcome [10] | Potency [11] | outcome [12]

CNCCC=C1c2ccccc2CCc2ccccc21
inactive: outcome [10] | Potency [11] | outcome [12]

Cc1c2oc3c(C)ccc(C(=O)N[C@@H]4C(=O)N[C@H](C(C)C)C(=O)N5CCC[C@H]5C(=O)N(C)CC(=O)N(C)[C@@H](C(C)C)C(=O)O[C@@H]4C)c3nc-2c(C(=O)N[C@@H]2C(=O)N[C@H](C(C)C)C(=O)N3CCC[C@H]3C(=O)N(C)CC(=O)N(C)[C@@H](C(C)C)C(=O)O[C@@H]2C)c(N)c1=O (I: T[dV]P[Sar][NMeV] / II: T[dV]P[Sar][NMeV]; ester I:1-I:C, II:1-II:C; linker I:N-II:N via Actinocin(9to1))
active: Potency [13] 0.0063 µM | Potency [8] 0.0126 µM | Potency [14] 0.004 µM | Potency [9] 0.0079 µM

CN(C)/N=N/c1nc[nH]c1C(N)=O
19.3%: max response [19, 21]
10%: max response [19, 20]
inactive: Potency [15] | Potency [16] | Potency [1] | Potency [2] | Potency [3] | Potency [4] | Potency [5] | Potency [17] | Potency [6] | Potency [7] | Potency [13] | Potency [8] | Potency [14] | Potency [18] | Potency [9] | activity change, negative = inhibition [19] 6.55%

N[C@H](CO)C(=O)O
inactive: Potency [11] | outcome [12]

O=C1OC(c2ccc(O)cc2)(c2ccc(O)cc2)c2ccccc21
inactive: Potency [15] | Potency [16] | Potency [1] | Potency [2] | Potency [3] | Potency [4] | Potency [5] | Potency [17] | Potency [6] | Potency [7] | Potency [13] | Potency [8] | Potency [14] | Potency [18] | Potency [9]

COc1cccc2c1C(=O)c1c(O)c3c(c(O)c1C2=O)C[C@@](O)(C(C)=O)C[C@@H]3O[C@H]1C[C@H](N)[C@H](O)[C@H](C)O1
active: Potency [4] 0.199 µM | Potency [5] 0.158 µM | Potency [7] 0.158 µM | Potency [13] 0.501 µM | Potency [8] 0.1 µM | Potency [14] 0.126 µM | Potency [9] 0.794 µM

O=C(O)CCCCC(=O)O
inactive: Potency [15] | Potency [16] | Potency [1] | Potency [2] | Potency [3] | Potency [4] | Potency [5] | Potency [17] | Potency [6] | Potency [7] | Potency [13] | Potency [8] | Potency [14] | Potency [18] | Potency [9]

CCCCCCc1ccc(O)cc1O
inactive: Potency [15] | Potency [16] | Potency [1] | Potency [2] | Potency [3] | Potency [4] | Potency [5] | Potency [17] | Potency [6] | Potency [7] | Potency [13] | Potency [8] | Potency [14] | Potency [18] | Potency [9]

C=CCc1ccc(O)c(OC)c1
40.9% and 11.8%: max response [19, 21]
19.8% and 9.66%: max response [19, 20]
inactive: Potency [15] | Potency [16] | Potency [1] | Potency [2] | Potency [3] | Potency [4] | Potency [5] | Potency [17] | Potency [6] | Potency [7] | Potency [13] | Potency [8] | Potency [14] | Potency [18] | Potency [9] | activity change, negative = inhibition [19] 13.1% and 1.99%

CN1CCC[C@@H]1c1cccnc1
inactive: outcome [10]

Oc1ccc(O)cc1
inactive: Potency [15] | Potency [17] | Potency [6] | Potency [18] | outcome [10] | activity change, negative = inhibition [19] -1.63% and -0.961% | Potency [11] | outcome [12]
3.65% and -23.9%: max response [19, 21]
3.88% and -20.5%: max response [19, 20]
active: Potency [3] 50.1 µM | Potency [4] 39.8 µM | Potency [5] 50.1 µM | Potency [13] 50.1 µM | Potency [8] 39.8 µM | Potency [14] 50.1 µM | Potency [9] 39.8 µM

Nc1ccc(C(=O)O)cc1
inactive: Potency [15] | Potency [16] | Potency [1] | Potency [2] | Potency [3] | Potency [4] | Potency [5] | Potency [17] | Potency [6] | Potency [7] | Potency [13] | Potency [8] | Potency [14] | Potency [18] | Potency [9]
